The structures appear in SMILES notation. This is part of a sample that, as a whole, favours compounds with a hit. Of some 83,000 tested, about 20% had one in any assay.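 A percent growth of 40 corresponds to 60% growth inhibition; 0 means no net growth; -100 means all cells died. Active threshold: below 10.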 Unmarked numbers belong to inactive results. Active and inactive are the calls of the source.

Among the test systems are SK-MEL-2 melanoma; SN12C renal; UO-31 renal; TK-10 renal; ACHN renal; CAKI-1 renal; A498 renal; CCRF-CEM leukemia; MOLT-4 leukemia.
What all share (test): NCI-60 one-dose screen, 48 h (100 = growth as untreated, 0 = no growth, -100 = all killed)
Common to all, as to conditions: 10 µM

Take `CCCCCC(=O)N1c2ccccc2NC2=C(C(=O)CC(c3ccc(OC)c(OC)c3)C2)C1c1ccc(C(F)(F)F)cc1` (stereo unspecified): the growth was 47.8% in the assay on SK-MEL-2 melanoma; 62% with SN12C renal; 44.9% in the assay with UO-31 renal; 64.4% with TK-10 renal; 58.3% with ACHN renal; 65.6% in the assay with CAKI-1 renal. The figures for the growth in the assay on A498 renal and in the assay with CCRF-CEM leukemia were 57.2% and 43.5%, respectively.

For the compound `COc1cc(-c2cc(/C=C/C(C)=O)[nH]n2)cc(OC)c1OC`, the growth in the assay on SK-MEL-2 melanoma is 87.2%; in the assay on SN12C renal, 67.5%; in the assay with UO-31 renal, 52.4%; in the assay with TK-10 renal it was 73.8%; in the assay with ACHN renal, 78.7%; in the assay with CAKI-1 renal it was 55.2%. Also, the figures for the growth in the assay on A498 renal, in the assay with CCRF-CEM leukemia and with MOLT-4 leukemia were 90.7%, 20% and 71.2%, respectively.

As to `O=C(Nc1ccc(OS(=O)(=O)Cc2ccccc2)cc1)C12CC3CC(CC(C3)C1)C2`, the growth in the assay with SK-MEL-2 melanoma was 102%; with SN12C renal, 88.3%; in the assay with UO-31 renal it was 78.4%; in the assay with TK-10 renal, 112%; in the assay with ACHN renal, 99.8%; in the assay with CAKI-1 renal, 84.2%. Moreover, the growth in the assay with A498 renal is 83.1%; in the assay on CCRF-CEM leukemia it was 85.2%.

Turning to `CCNC1(NC#N)CCCCC1`, the growth in the assay on SK-MEL-2 melanoma was 157%; in the assay on SN12C renal, 100%; with UO-31 renal it was 90.9%; with TK-10 renal, 141%; with ACHN renal it was 111%; with CAKI-1 renal it was 96.3%. Moreover, the growth in the assay on A498 renal was 98.3%; with CCRF-CEM leukemia it was 102%; with MOLT-4 leukemia, 108%.

For the compound `COc1ccc(C2C=C(c3ccc(Cl)c(Cl)c3)N=C3SC(C)=CN32)cc1OC` (stereo unspecified), the growth with SK-MEL-2 melanoma is 79.2%; with SN12C renal it was 70.6%; in the assay on UO-31 renal, 60.7%; in the assay on TK-10 renal, 74.1%; in the assay with ACHN renal, 68.3%; in the assay on CAKI-1 renal, 61.7%. Further, the values for the growth in the assay with A498 renal, in the assay on CCRF-CEM leukemia and in the assay with MOLT-4 leukemia were 105%, 58.5% and 48.8%, respectively.

For `CCCc1c(CC)c(=N)c2ccccc2n1C`, the growth was 37.3% with SK-MEL-2 melanoma; 72.5% in the assay on SN12C renal; 38.3% in the assay on UO-31 renal; 74.4% in the assay on TK-10 renal; 65.8% with ACHN renal; 39.8% with CAKI-1 renal. The growth with A498 renal was 42.4%; in the assay with CCRF-CEM leukemia, 9.26% (active); with MOLT-4 leukemia, 0.122% (active).

For `CCOCC[P+](c1ccccc1)(c1ccccc1)c1ccccc1`, the growth in the assay on SK-MEL-2 melanoma is 51.2%; with SN12C renal, 59%; in the assay on UO-31 renal it was 75.9%; in the assay on TK-10 renal, 57.3%; with ACHN renal it was 94.2%; in the assay on CAKI-1 renal, 85.5%. For the same compound, the figures for the growth with A498 renal, in the assay on CCRF-CEM leukemia and in the assay on MOLT-4 leukemia were 72%, 34.7% and 47.6%, respectively.

As to `Cc1cc(Nc2cccc(F)c2)nc(NCc2ccccc2)n1`, the growth with SK-MEL-2 melanoma is 19.8%; with SN12C renal, 16.7%; in the assay with UO-31 renal it was 20.7%; in the assay on TK-10 renal, 35.7%; in the assay on ACHN renal it was 17.1%; in the assay with CAKI-1 renal, 24.1%. The growth in the assay on A498 renal is 24.4%; in the assay on CCRF-CEM leukemia, 12.8%; in the assay with MOLT-4 leukemia it was 22.5%.

As to `O=C1NN(c2ccccc2)C(c2cccnc2)=N/C1=C\c1cccnc1`, the growth in the assay with SK-MEL-2 melanoma was 103%; in the assay with SN12C renal it was 102%; in the assay with UO-31 renal, 82.7%; with TK-10 renal it was 110%; with ACHN renal it was 95.4%; in the assay with CAKI-1 renal, 89%. The growth in the assay on A498 renal was 52.3%; in the assay with CCRF-CEM leukemia, -22% (active); with MOLT-4 leukemia it was 96.4%.

Take `Nc1ccc(C2=CC(c3ccc(Cl)cc3)N3C=CSC3=N2)cc1` (stereo unspecified): the growth with SK-MEL-2 melanoma is -49.9% (active); with SN12C renal, -45.2% (active); in the assay with UO-31 renal, -96% (active); in the assay on TK-10 renal it was -30.1% (active); in the assay on ACHN renal it was -100% (active); in the assay on CAKI-1 renal it was -19.5% (active). For the same compound, the growth in the assay on A498 renal was -93.5% (active); in the assay on CCRF-CEM leukemia it was -22.1% (active); in the assay on MOLT-4 leukemia, -11% (active).

With `Cc1nc2scc(-c3ccc(Cl)cc3)n2c(=O)c1CCN1CCOCC1`, the growth with SK-MEL-2 melanoma is 105%; in the assay on SN12C renal, 94%; in the assay on UO-31 renal, 57.5%; in the assay on TK-10 renal, 142%; in the assay on ACHN renal, 89.4%; in the assay on CAKI-1 renal, 84.6%. In addition, the growth is 119% in the assay with A498 renal, 93.6% in the assay on CCRF-CEM leukemia and 78.1% with MOLT-4 leukemia.

Take `Cc1ccc(-c2cc(-c3cccc(Nc4ccnc5cc(Cl)ccc45)c3)nc3nc(N)[nH]c(=O)c23)cc1`: the growth in the assay on SK-MEL-2 melanoma was 87.6%; in the assay on SN12C renal, 96.6%; in the assay with UO-31 renal it was 78.1%; in the assay with TK-10 renal, 112%; in the assay on ACHN renal, 105%; in the assay with CAKI-1 renal, 94.8%. For the same compound, the growth with A498 renal is 109%; in the assay on CCRF-CEM leukemia, 56.1%; with MOLT-4 leukemia it was 81.8%.

For `NCCNc1ccc2cc(-c3nc4ccccc4[nH]3)c(=O)oc2c1`, the growth is 106% with SK-MEL-2 melanoma; 92.2% in the assay with SN12C renal; 81.7% in the assay with UO-31 renal; 128% in the assay on TK-10 renal; 95.8% with ACHN renal; 96.3% in the assay on CAKI-1 renal. For the same compound, the growth in the assay with A498 renal was 94.7%; in the assay on CCRF-CEM leukemia, 81.9%; with MOLT-4 leukemia, 88.4%.

`CCOC(=O)Cn1nnc(-c2ccc(OCc3ccccc3F)cc2)n1`: the growth in the assay with SK-MEL-2 melanoma is 100%; in the assay on SN12C renal it was 98.2%; in the assay with UO-31 renal it was 58%; in the assay with TK-10 renal, 105%; in the assay on ACHN renal, 84.6%; with CAKI-1 renal, 76.5%. Moreover, the growth is 40.9% in the assay with A498 renal, 92.4% in the assay with CCRF-CEM leukemia and 90% with MOLT-4 leukemia.

Consider `O=C(CCCC(=O)N/N=C/c1cc(Cl)ccc1O)N/N=C\c1cc(Cl)ccc1O`, for which the growth was 51.7% in the assay on SK-MEL-2 melanoma; 35.3% in the assay on SN12C renal; 5.41% (active) in the assay on UO-31 renal; 32.3% with TK-10 renal; 23.1% in the assay on ACHN renal; -1.73% (active) in the assay with CAKI-1 renal. The growth in the assay with A498 renal was 63.5%; in the assay on CCRF-CEM leukemia it was -0.225% (active); in the assay on MOLT-4 leukemia, -12.9% (active).

For `O=C1/C(=C/c2ccc([N+](=O)[O-])s2)Oc2ccc(Cl)cc21`, the growth in the assay with SK-MEL-2 melanoma is -53.7% (active); in the assay on SN12C renal it was -54.3% (active); in the assay on UO-31 renal, -89.4% (active); with TK-10 renal it was -32.7% (active); with ACHN renal, -71.1% (active); in the assay on CAKI-1 renal, -29.9% (active). Besides, the growth is 9.57% (active) with A498 renal, 2.86% (active) in the assay on CCRF-CEM leukemia and -15.7% (active) in the assay on MOLT-4 leukemia.

On to `COc1cc(C2C=C(c3ccc(Cl)cc3)N=C3SC(C)=CN32)cc(OC)c1OC` (stereo unspecified), for which the growth was 102% in the assay on SK-MEL-2 melanoma; 90.6% with SN12C renal; 79.3% in the assay on UO-31 renal; 71% in the assay with TK-10 renal; 105% in the assay with ACHN renal; 88.7% in the assay with CAKI-1 renal. Moreover, the results for the growth in the assay on A498 renal, with CCRF-CEM leukemia and in the assay on MOLT-4 leukemia were 86.1%, 89.2% and 80.2%, respectively.

Source of the values: PubChem BioAssay (NCI).
